Results on 40 compounds are retold here after PubChem BioAssay (NCI).

This is part of a sample that, as a whole, favours compounds with a hit. Of some 83,000 tested, about 20% had one in any assay.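 Growth was measured after 48 h exposure to one concentration of compound in 96-well plates. Values under 10 count as active.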 Values without a mark were called inactive. Calls of active or inactive are those of the source.

The assay deals with ACHN renal. Description: NCI-60 one-dose screen, 48 h (100 = growth as untreated, 0 = no growth, -100 = all killed). The conditions noted are these: 10 µM. The method, then:
Growth inhibition of the ACHN human tumor cell line is measured as a screen for anti-cancer activity. Cells are grown in 96 well plates and exposed to the test compound for 48 hours. Compounds are tested at a single concentration, which is 10^-5 M for most compounds. The reported endpoint is percent growth (GI% or GIPRCNT), where numbers from 0 - 100% represent growth inhibition, and numbers from -100% - 0 represent cell death. For example, a value of 40 represents 60% growth inhibition. A value of 0 means no net growth occurred over the course of the experiment. A value of -40 indicates 40% of cells at the beginning of the experiment died by the end of the experiment. A value of -100 means all cells are dead at the end of the experiment.
NCI-60 Human Tumor Cell Lines Screen was performed using the standard one-dose NCI protocol, which is described in more detail at https://dtp.cancer.gov/discovery_development/nci-60/default.htm.
Compounds with GIPRCNT values below 10 were considered active. Activity score was based on GIPRCNT using the following formula: […]
Score is 0 for GIPRCNT values of 100 or above, 50 for GIPRCNT values of 0, and 100 for GIPRCNT values of -100.
With `CCOC1(OCC)OC(c2ccccc2)=C(C#N)C(/C=C\c2ccccc2)C1(OCC)OCC` (stereo not given), the growth was 83.5%. With `COc1cc(/C(=C2/O[C@@H]([C@H]3COC(C)(C)O3)[C@H]3OC(C)(C)O[C@@H]23)c2ccc3ccccc3c2)cc(OC)c1OC` the figure was 0.857% (active); with `O=C1/C(=C\c2ccc(F)cc2)CN(C(=O)c2ccc([N+](=O)[O-])cc2)C/C1=C\c1ccc(F)cc1`, 44.3%.

On to `COc1cc(CNc2ccccc2C(=O)N2CCN(C(=O)c3cc(-c4cc(OC)c(OC)c(OC)c4)n4nc(-c5ccccc5)cc4n3)CC2)cc(OC)c1OC`, for which the growth is 51.8%. Turning to `CCN(CCCCCCCCCCN1CC(=O)N(CCCCCCCCCCN(CC)Cc2ccccc2OC)CC1=O)Cc1ccccc1OC`, the growth is 3.48% (active).

For the compound `COc1ccc(-c2nn(-c3cccc(NC(=O)Nc4cc(C(F)(F)F)cc(C(F)(F)F)c4)c3)cc2-c2ccncc2)cc1Cl`, the growth was 11%. The same measure for `Cc1occc1-c1nnc(SCC(=O)c2ccc(NC(=O)CC(C)C)cc2)o1`: 109%. The same measure for `Clc1ccc(Nc2ccnc(NCCCNc3ccnc4cc(Cl)ccc34)n2)cc1`: -93.9% (active); for `CCOC(=O)N1C/C(=C/c2ccc(F)cc2)C(=O)/C(=C/c2ccc(F)cc2)C1`: -28% (active); for `O=[N+]([O-])c1ccc(N/N=C/c2cccc3ccccc23)nc1`: 91.8%.

Take `COc1ccc2c(c1)sc1nc(-c3ccccc3)c(-c3ccc(O)c(OC)c3)n12`: the growth was 101%. For the compound `CN1CCCNc2c(c(=O)c2=O)NCCCN(C)CCCNc2c(c(=O)c2=O)NCCCN(C)CCCNc2c(c(=O)c2=O)NCCCN(C)CCCNc2c(c(=O)c2=O)NCCCN(C)CCCNc2c(c(=O)c2=O)NCCCN(C)CCCNc2c(c(=O)c2=O)NCCCN(C)CCCNc2c(c(=O)c2=O)NCCC1`, the growth was 43.3%. The same measure for `CCN(CC)CCCC(C)Nc1ccc2ccc(Cl)cc2n1` (stereo not given): 98.5%. Regarding `O=C(O)C(SC(C(=O)O)c1ccccc1)c1ccccc1` (stereo not given), the growth was 104%.

`O=C(NN1C(=O)CSC1c1ccc(Cl)cc1)c1cccnc1` (stereo not given): the growth is 113%. Consider `CCCCC(CCCCCC(CCCC)NCc1ccc2c(c1)OCO2)NCc1ccc2c(c1)OCO2` (stereo not given), for which the growth was -100% (active). The same measure for `COc1cc(/C=C2\CCCC3=C2N=C2SC=NN2C3c2cc(OC)c(OC)c(OC)c2)cc(OC)c1OC` (stereo not given): 15.3%. With `CCCCCCCC(C)NCCO` (stereo not given) the figure was 117%. As to `COc1ccc2c(c1)C(=O)c1c-2c(OCCN2CCCCC2)nc2ccc(OC)cc12`, the growth is 9.5% (active).

Turning to `COc1ccc2nc3ccccc3c(NCCNCC(C)O)c2c1` (stereo not given), the growth is -3.07% (active). The same measure for `O=C(Nc1ccc(Cl)c(Cl)c1)Nc1c(Oc2ccc(Cl)c(Cl)c2)ccc(Cl)c1S(=O)(=O)O`: 61.2%; for `O=C(O)c1ccc(P(=O)(O)O)c([N+](=O)[O-])c1`: 103%; for `COc1ccc(-c2nnc(-c3c(-c4ccccc4)nc4ncccn34)o2)cc1OC`: 88.8%. With `O=C(/C(=C/c1ccccc1)CN1CCCCC1)c1ccccc1` the figure was -59.3% (active).

For `COc1cccc(-c2cc(-c3cccc(NS(C)(=O)=O)c3)nc(N)c2C#N)c1O`, the growth is 43.3%.

Consider `O=C(Nc1cccc(-n2cc(-c3ccncc3)c(-c3cc(O)cc(Cl)c3)n2)c1)Nc1ccc(Cl)c(C(F)(F)F)c1`, for which the growth was 21.3%. Take `C#Cc1ccc(-n2c(/C=C/c3ccc(O)c(OC)c3)nc3ncccc3c2=O)cc1`: the growth was 97.3%. On to `Cn1c(N)c(N=Nc2ccc(S(=O)(=O)Nc3nccs3)cc2)c(=O)n(C)c1=O`, for which the growth is 102%. The same measure for `COc1cc(-c2cc(/C=C/C(=O)c3ccc4c(c3)OCO4)[nH]n2)cc(OC)c1OC`: 84.6%; for `Nc1ncn([C@@H]2O[C@H](CO)[C@@H](O)[C@H]2O)c(=O)n1`: 11.8%; for `O=C(CC(NC(=O)OCc1ccccc1)C(=O)OCc1ccccc1)OCc1ccccc1` (stereo not given): 104%.

`CCOC(=O)C(=Cc1ccc(Br)cc1)C(=O)OCC`: the growth is -81% (active). With `N#CCCN1C/C(=C/c2ccc(Br)cc2)C(=O)/C(=C/c2ccc(Br)cc2)C1` the figure was -53.5% (active); with `O=C(Nc1ccc(OS(=O)(=O)c2ccccc2)cc1)C12CC3CC(CC(C3)C1)C2`, 78.5%. For the compound `O=C(C[n+]1ccccc1)c1ccc2ccccc2c1`, the growth is 102%.

For `COc1ccc(OC)c(/C=C/c2nc(SC)n(-c3ccc(Cl)cc3)n2)c1`, the growth is 67.9%. In the case of `CC(=O)n1c(-c2ccc(Cl)c(Cl)c2)cn(-c2ccc(Cl)cc2)c1=O`, the growth is 22.8%. With `O=C(N/N=C/c1ccccc1)C(Oc1ccccc1)c1ccccc1` (stereo not given) the figure was 93.1%; with `CC1CN(Cc2ccccc2)C(=O)NC1=O` (stereo not given), 109%. With `O=C(Nc1cccc(-n2cc(-c3ccncc3)c(-c3ccc(O)c(Cl)c3)n2)c1)c1ccc(Cl)c(Cl)c1` the figure was 49%.
